Screens: PubChem BioAssay, National Center for Advancing Translational Sciences (NCATS)
D1 PAM – human D1 dopamine receptor positive modulation. AID 504651. P21728. HEK293 TREx D1 cells, calcium flux, dopamine EC20 potentiation. potentiation, % at 10 µM. hit rate 0.036% among 360,000; in the data active means potentiation above about 30%; further: 0% is about no effect
Target sequence (P21728 whole entry, looked up): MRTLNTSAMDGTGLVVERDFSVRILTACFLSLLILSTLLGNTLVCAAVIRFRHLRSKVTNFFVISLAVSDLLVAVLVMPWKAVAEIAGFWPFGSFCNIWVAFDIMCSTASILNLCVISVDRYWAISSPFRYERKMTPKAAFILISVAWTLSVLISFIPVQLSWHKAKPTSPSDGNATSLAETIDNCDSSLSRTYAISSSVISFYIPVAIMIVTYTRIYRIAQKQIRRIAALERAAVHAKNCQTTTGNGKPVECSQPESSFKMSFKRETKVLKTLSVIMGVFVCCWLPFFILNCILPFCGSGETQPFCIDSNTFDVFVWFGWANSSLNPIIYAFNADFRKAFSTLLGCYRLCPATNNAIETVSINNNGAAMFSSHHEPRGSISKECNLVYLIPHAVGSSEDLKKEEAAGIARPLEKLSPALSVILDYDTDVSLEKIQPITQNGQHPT
TRHR PAM – allosteric enhancers of human TRH receptor; TRHR cells, fluo-8 calcium fluorescence, EC20 TRH enhancement; enhancement, % at 2 µM; hit rate 0.66% among 360,000; AID 493056; in the data active means enhancement above about 30%; further: 0% is about no effect
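TRHR-expressing cells loaded with fluo-8 calcium dye were read kinetically (ex 480/em 530) during compound addition, then stimulated with an EC20 of TRH (10 nM final). Enhancement of the Gq-mediated intracellular calcium response was scored.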
TRHR agonist – agonists of human TRH receptor | P34981 | TRHR cells, calcium flux fluo-8, FDSS agonist mode | activation, % at 2 µM | hit rate 0.18% among 360,000 | AID 493084; further: 0% is about no effect
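Agonist-mode FDSS calcium read (Ex 480/Em 530, 1 s cycles) in 1536-well TRHR cells with fluo-8 dye, after 10-cycle baseline and 23 nL compound addition; TRH at EC20 (10 nM final) added afterwards for the enhancer phase.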
D1 agonist – human D1 receptor agonism; hit rate 1% among 360,000; AID 504660; HEK293 T-REx D1 cells, calcium flux, agonist mode; activation, % at 2 µM; further: 0% is about no effect
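Tetracycline-induced HEK293 TREx D1 cells, force-coupled to calcium signalling, were dye-loaded with a no-wash calcium kit. Compound was pin-added after a 10 s baseline. Fluorescence was read kinetically at 1 cycle/s for 180 s, with calcium rises flagged as agonism.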
D1 antag – blocks dopamine activation of the human D1 receptor; P21728; HEK293 TREx D1 cells, calcium flux, dopamine EC80; hits give low values; activity change, negative = inhibition, % at 10 µM; hit rate 3.2% among 360,000; in the data active means activity change below about -30%; further: on the % scale 0 is the no-effect control and ±100 the full control effect
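Kinetic fluorescence of a calcium dye serves as the read-out. D1-expressing Hek293 Trex cells, induced overnight at 30 C, are exposed to compound for 180 s before an EC80 dopamine addition, then read 180 s further.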
Starred values were filed as active, the others as inactive. Compounds with a hit are over-represented: about 4.6% of the library has one in this group of screens. Unless noted, no stated cut-off is given here; in the data, active means activation above about 30%; inactive means the rest.

SMILES	D1 PAM	TRHR PAM	TRHR agonist	D1 agonist	D1 antag
CCOC(=O)c1c(Nc2ccc(O)cc2)nnc(-c2ccccc2)c1-c1ccccc1	6	10	-1	0	10
CN(C)C(=O)N1CCC(C(=O)NCc2ccc(F)cc2)CC1	-5	-1	0	3	-1
CCOC(=O)c1ccc(NC(=O)N2CCOc3ccccc32)cc1	-5	-8	1	9	-30*
Cc1ccccc1-c1nc(CN2CCC(C(=O)NCc3ccc(F)cc3)CC2)c(C)o1	-3	44*	0	41*	-9
CCN(CC)c1ccc2nc3c(=O)n(C)c(=O)n(C)c3nc2c1	3	4	68*	144*	-18
O=C(CSc1ccc(-c2ccccn2)nn1)N1CCCc2ccccc21	-1	-2	0	2	12
O=C(NCCC1=CCCCC1)C(c1ccccc1)c1ccccc1	-8	-4	0	5	-33*
CCn1c(=N)n(CC(=O)c2ccc(Br)s2)c2ccccc21	-1	-14	0	10	9
O=C(O)c1c(C(=O)N2N=C3/C(=C/c4ccccc4)CCCC3C2c2ccccc2)cccc1[N+](=O)[O-] (stereo not drawn)	5	-4	0	3	4
CCSc1nc2c(c(=O)[nH]1)C(c1ccc(C)cc1)C1=C(CCCC1=O)N2 (stereo not drawn)	-6	-5	0	6	-4
CCOc1ccc(N(C)S(=O)(=O)c2ccc3[nH]cc(C(=O)NCc4ccccc4)c(=O)c3c2)cc1	-2	37*	0	1	-11
C/C(=N\N=C(N)N)c1cccc(Cl)c1	-10	2	1	5	-47*
Cc1ccccc1OCC(=O)Nc1ccccc1C(=O)OCc1cc(=O)n2c(C)csc2n1	0	2	0	0	-40*
COCCCNC(=O)CCc1c(C)c2cc3c(C)coc3cc2oc1=O	-3	1	-1	7	-56*
O=C(Cn1c(=O)c(CNc2ccccc2)cc2cc3c(cc21)OCCO3)Nc1ccccc1Cl	1	16	2	0	5
COc1cc(C2c3c(oc4ccc(F)cc4c3=O)C(=O)N2c2nc(C)c(C)s2)cc(OC)c1OC (stereo not drawn)	-8	10	0	52*	2
Cc1nn2c(=O)cc(COC(=O)Cc3ccccc3)nc2s1	1	3	0	3	7
S=C(NCc1ccc2c(c1)OCO2)Nc1ccc2nsnc2c1	-7	-2	2	34*	-33*
CCc1ccc(N/C(SCc2ccccc2C)=C(/C#N)C(=O)NCc2ccco2)cc1	-4	-3	3	30*	-30*
COc1ccccc1C(=O)NC(=S)Nc1ccc(Cc2ccncc2)cc1	39*	-6	3	19	48
CC1=Nc2ccccc2/C1=C\c1nc(-c2ccc(C(F)(F)F)cc2)oc1O	-12	-8	25	79*	19
Clc1ccc(CSc2nnc(-c3c[nH]c4ccccc34)o2)cc1	-7	5	0	3	-6
CC(C)CNS(=O)(=O)c1ccc(OCC(=O)NCC2CCCO2)c(Cl)c1 (stereo not drawn)	-2	-1	0	2	-36*
COc1ccccc1NC(=O)c1cc2c(n(-c3ccc(C)cc3)c1=O)CC(C)(C)CC2=O	-1	-7	2	-2	-31*
COc1ccccc1-c1cc(C(=O)N2CCc3ccccc3C2)c2ccccc2n1	-6	-17	-1	4	-86*
SMILES	D1 PAM	TRHR PAM	TRHR agonist	D1 agonist	D1 antag
Cc1ccc(NC(=O)CN2C(=O)C(c3ccccc3)=NC2(C)C)cc1C	0	3	0	-3	-7
Cc1ccc(Cl)cc1NC(=O)c1oc2ccc(S(=O)(=O)N3CCC4(CC3)OCCO4)cc2c1C	-2	-5	0	-3	-9
O=C(NC1CC2CCC(C1)N2Cc1ccccc1)c1ccccc1Br (stereo not drawn)	-10	6	1	2	25
CCCOc1cccc(C2c3c(oc4ccc(F)cc4c3=O)C(=O)N2c2nc(C)c(C(C)=O)s2)c1 (stereo not drawn)	-3	-10	0	0	4
CCC1Cc2c(nc(N)c3c(N)nc(N4CCCCC4)c(C#N)c23)O1 (stereo not drawn)	-5	-14	0	0	-31*
O=C(COc1ccccc1F)N1CCc2ccccc2C1	-1	-1	0	1	-58*
O=C(CCN1C(=O)S/C(=C/c2ccccc2)C1=O)Nc1ccc(C(=O)O)c(O)c1	18	-13	-1	55*	22
O=C(CSc1nnc2ccc(-c3ccc(F)cc3)nn12)N1CCCC1	-4	3	-1	2	-32*
O=C(Nc1nc2ccccc2[nH]1)c1cccc(F)c1	6	-2	1	1	8
CCn1c(=O)n(CC(=O)Nc2cc(OC)c(OC)c(OC)c2)c(=O)c2ccccc21	-5	12	0	0	-45*
Oc1ccccc1Nc1nc2ccccc2n2nnnc12	-2	1	8	42*	-19
CCN(c1ccccc1)S(=O)(=O)c1ccc(NC(=O)c2nc(SC)ncc2Cl)cc1	0	7	1	3	0
CC1(C)C2CC=C(/C=N/NC(=O)c3ccc(O)cc3)C1C2 (stereo not drawn)	-1	-7	0	3	-32*
CCCCOc1ccccc1CC1C(=O)Nc2ccc(Br)cc21 (stereo not drawn)	19	2	0	7	79
CCC(=NCCc1c(C)[nH]c2ccccc12)C1=C(O)CC(c2ccccc2)CC1=O (stereo not drawn)	0	-4	0	2	25
CCOC(=O)c1cccc(NC(=O)CSc2ncc3c(n2)-c2ccc(Cl)cc2N(Cc2ccccc2)S3(=O)=O)c1	0	10	-1	7	-75*
c1ccc(C2=NN(c3ccccc3)CC2)cc1	-1	-1	1	4	-3
Cc1ccc(Cn2c(CNS(=O)(=O)c3ccc(Cl)s3)nc3cccnc32)cc1	-3	-2	0	2	9
Cc1ccc(C)c(N2CCN(C(=S)Nc3ccc4nc(N5CCN(C)CC5)cc(C)c4c3)CC2)c1	-13	5	0	18	-61*
CCCCCC[n+]1c(-c2ccccc2)csc1Nc1ccccc1	1	1	0	1	-82*
CSc1nsc(/C=C/Nc2ccc(Cl)cc2)c1C#N	-6	-3	1	6	-6
Cc1c(C(=O)N2CCCC2)oc2c1-c1nn(CC(=O)NCc3cccc(Br)c3)cc1CC2	0	0	0	0	-12
